Molecules are shown by their SMILES. “And” between values parts separate entries of the source, which are not always exact repeats. Identical values can stand only once. Hit rate of the full screen: of about 230,000 compounds, about 1,000 (0.43%) were called active. What follows is part of a selection rich in actives, with near analogues and random picks from the rest. Where a call stands in place of a potency, no number is given. Unmarked numbers belong to inactive results. The call rests on the fitted dose curve; in most records, active means well fitted inhibition curve with a large enough effect (not every such curve was filed as active); inactive means no such curve, though single readings can be large or run the other way.
Potency means the concentration at half of the fitted maximal effect.

This test deals with Guanine nucleotide-binding protein G(i) subunit alpha-1 (Homo sapiens) (UniProt P63096). The experiment in a line: qHTS Assay for Inhibitors of RGS12 GoLoco Motif Activity (Red Fluorophore). Further: nearly all actives have a fitted effect of over 30% in size. The conditions noted are these: Gai1:RGS12 GoLoco peptide FP, rhodamine, 10 min; series mostly up to 61.6 µM.
Sequence of Guanine nucleotide-binding protein G(i) subunit alpha-1 (Homo sapiens) (P63096 whole entry, looked up): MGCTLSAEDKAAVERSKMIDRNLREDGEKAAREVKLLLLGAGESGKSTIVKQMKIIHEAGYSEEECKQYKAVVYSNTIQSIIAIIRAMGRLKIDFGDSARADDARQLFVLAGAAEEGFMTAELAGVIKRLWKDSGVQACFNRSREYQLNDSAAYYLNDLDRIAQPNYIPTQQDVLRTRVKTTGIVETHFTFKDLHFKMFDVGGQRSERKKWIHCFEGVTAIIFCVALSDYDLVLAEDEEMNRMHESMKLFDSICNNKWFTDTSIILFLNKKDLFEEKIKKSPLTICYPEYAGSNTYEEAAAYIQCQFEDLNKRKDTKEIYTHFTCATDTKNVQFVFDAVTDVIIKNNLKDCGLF
Turning to `CCOc1ccc(C(O)Cn2c(=N)n(CCN3CCCCC3)c3ccccc32)cc1` (stereo unspecified), the Potency result was “inactive”.

With `COc1cccc([C@@H]2Oc3ccc(Br)cc3C(=O)[C@H]2OC(=O)NCCc2ccc(OC)c(OC)c2)c1`, the Potency result is “inactive”. Same read-out and setting: the figure for `COC(=O)/C=C\C(=O)Nc1cccc([N+](=O)[O-])c1` is 0.891 µM (active); for `CCc1nnc(NC(=O)c2c(O)c3c([nH]c2=O)CCCC3)s1` it is “inactive”. Still for that read-out and setting: the entry for `O=C(c1ccc(F)cc1)N1CCCC(c2nc(-c3cccs3)no2)C1` (stereo unspecified) is “inactive”.

Turning to `O=P(O)(CN1CCCCCC1)C1Cc2ccccc2C1`, the Potency result is “inactive”.

Take `Nc1ccc2c3c(cccc13)C(=O)NC2=O`: the Potency was 3.16 µM (active) and 20 µM (active). Same read-out and setting: the entry for `CC(=O)Nc1cccc([N+](=O)[O-])c1` is “inactive”.

Regarding `CCC(C)[C@@H](N)C(=O)O` (stereo partly specified), the Potency result is “inactive”. Still for that read-out and setting: next, `Nc1nc2c(ncn2[C@@H]2O[C@H](COP(=O)(O)OP(=O)(O)OP(=O)(O)O)[C@@H](O)C2O)c(=O)[nH]1` (stereo partly specified): “inactive”; `Cc1cc(C)cc(NC(=S)NCc2ccc(F)cc2)c1`: “inactive”; `O=C(C1=C[C@H](C2CC2)C[C@H](OCc2ccc(CO)cc2)O1)N1CCN(Cc2ccccc2)CC1`: “inactive”.

As for `Nc1ccc2nc3c(=O)[nH]c(=S)[nH]c3nc2c1`, the Potency was 14.1 µM (active). Same read-out and setting: the entry for `Cc1ccc(-c2ncc(Cl)cc2-c2ccc(S(C)(=O)=O)cc2)cn1` is “inactive”; for `Cc1nc2c(c(=O)n1Cc1ccco1)c1nc3ccccc3nc1n2Cc1ccccc1` it is “inactive”; for `CC1(C)C2CCC1(C)C(OC(=O)c1ccc(O)cc1)C2` (stereo unspecified) it is “inactive”. The same measure, in the same setting: the entry for `CC/C=C\C/C=C\C/C=C\C/C=C\C/C=C\C/C=C\CCC(=O)NCCc1ccc(O)c(O)c1` is “inactive”.

On to `C[N+]1(CC(O)COc2ccccc2)CCN(C(=O)c2ccc([N+](=O)[O-])cc2)CC1` (stereo unspecified), for which the Potency was 12.6 µM (active).

`O=C(C/C(=N\NC(=O)c1ccccc1Br)C(F)(F)F)c1cccs1`: the Potency entry was “inactive”. `O=C1NC(c2ccc(-c3ccccc3[N+](=O)[O-])o2)C(C(=O)c2ccc(Cl)cc2)C(O)(C(F)(F)F)N1` (stereo unspecified): the Potency entry is “inactive”. On the same count and under the same terms, next, `Cc1ccc(NC2=C(Cl)C(=O)OC2OC(=O)c2ccccc2C)cc1` (stereo unspecified): “inactive”. The same measure, in the same setting: the entry for `COc1ccc(/C=C/C2=CC(C)(C)NC(=S)N2)c(OC)c1` is “inactive”. On the same count and under the same terms, next, `Cc1ccccc1C(=O)Nc1ccc(N2CCCCCC2)cc1`: “inactive”. Consider `O=c1[nH]c(=O)c2nc3ccccc3nc2[nH]1`, for which the Potency entry is “inactive”.

Turning to `C[n+]1ccc(/C=C/c2c[nH]c3ccccc23)cc1`, the Potency was 0.562 µM (active).

Turning to `CCN1C(=O)c2cccc3c(N)ccc1c23`, the Potency result was “inactive”.

Regarding `NC(=O)c1sc(-c2ccsc2)cc1N`, the Potency result was “inactive”. Still for that read-out and setting: the entry for `C/C=C(\C)C(=O)OC1C(OC(=O)C2(C)OC2C)c2cc3ccc(=O)oc3cc2OC1(C)C` (stereo unspecified) is “inactive”; for `CCO[C@H]1OC(C(=O)NCc2ccccc2)=C[C@@H](c2coc3ccccc3c2=O)[C@@H]1CCCO` it is “inactive”; for `COC(=O)c1ccccc1NC(=S)NC(=O)c1ccccc1F` it is “inactive”. On the same count and under the same terms, the figure for `O=c1[nH]n(-c2ccc([N+](=O)[O-])cc2)c(=O)c2ccccc12` is 14.1 µM (active); for `CCN1/C(=C/C(=S)Nc2ccccc2)Sc2ccccc21` it is “inactive”.

In the case of `COc1ccccc1C1CCN(C(=S)Nc2ccc(Br)cc2)CC1`, the Potency result is “inactive”.

Regarding `C=CCSc1nc(N)cc(=O)[nH]1`, the Potency result was “inactive”. Take `CC(=O)/C(C)=N/O`: the Potency entry was “inactive”. The same measure, in the same setting: the entry for `Cc1cccc([C@H]2[C@@H]3C=CC[C@@H](C)[C@@H]3C(=O)N2Cc2ccccc2)c1` is “inactive”; for `CCOC(=O)c1ccc(NC(=O)CSc2ncccn2)cc1` it is 2.82 µM (active); for `O=C(NCc1ccccn1)c1c(O)c2c([nH]c1=O)CCCC2` it is “inactive”. The same measure, in the same setting: the entry for `CC1(C)OC(=O)N2CCc3ccccc3C21C` (stereo unspecified) is “inactive”. Still for that read-out and setting: next, `CC(C)CCOc1ccc(C(=O)C[N+]2(C)CCOCC2)cc1`: 3.55 µM (active); `CC(=O)N(CC(O)CO)c1c(I)c(C(=O)NCC(O)CO)c(I)c(C(=O)NCC(O)CO)c1I` (stereo unspecified): “inactive”.

In the case of `CC(C)N(Cc1ccccc1)C(=O)COC(=O)c1cnccn1`, the Potency result is “inactive”.

On to `Cc1ccc(CCCOC(=O)C[N+]2(C)CCCCC2)cc1`, for which the Potency result is “inactive”. Same read-out and setting: the figure for `Cc1cc2nc3c(=O)n(Cc4ccccc4)c(=O)[nH]c3nc2cc1N` is 12.6 µM (active). For `CC1(C)C=CC(=O)[C@]2(C)C1CC(=O)[C@]1(C)C2CC[C@@]2(C)C(c3ccoc3)OC(=O)C3OC321` (stereo partly specified), the Potency entry is “inactive”.

Turning to `Cc1ccccc1CN(c1ccc(C(=O)NCC2CCCO2)cc1)S(C)(=O)=O` (stereo unspecified), the Potency entry is “inactive”. With `Cc1ccccc1CN1C[C@@H]2C[C@@H](c3ccc4nsnc4c3)N3CCC[C@@]23C1=O`, the Potency entry is “inactive”.

Turning to `CC/C=C\C/C=C\C/C=C\C/C=C\C/C=C\C/C=C\CCC(=O)NC(C)C(=O)O` (stereo unspecified), the Potency entry is “inactive”. Turning to `Cc1ccc2c(CC(=O)NCc3cccs3)coc2c1`, the Potency result is “inactive”. The same measure, in the same setting: the entry for `Cc1nn(-c2cc(Cl)ccc2N)c(=O)c2ccccc12` is “inactive”; for `OC[C@H]1O[C@@H](n2cnc3c(NC4CCCC4)ncnc32)[C@H](O)[C@H]1O` it is “inactive”. Still for that read-out and setting: the entry for `C=C/C1=C/Cc2ccccc2[C@H](C[N+](=O)[O-])C(C(=O)OC)(C(=O)OC)C1` is “inactive”; for `O=c1ccn([C@@H]2O[C@H](COP(=O)(O)OP(=O)(O)OP(=O)(O)O)[C@@H](O)[C@H]2O)c(=O)[nH]1` it is “inactive”; for `N#Cc1cccc(CS(=O)(=O)c2nnnn2-c2cc(C(F)(F)F)cc(C(F)(F)F)c2)c1` it is “inactive”. On the same count and under the same terms, next, `CCCCCCCC[n+]1cccc(C(=O)N2c3c(nc(N)[nH]c3=O)NC(C)C2C)c1` (stereo unspecified): 11.2 µM (active).

As for `C[C@@]12CCC(=O)C=C1CC[C@H]1C2[C@@H](O)C[C@]2(C)[C@@H]1CC[C@@]2(O)C(=O)COC(=O)C1CCCC1` (stereo partly specified), the activity, negative = inhibition is -1.69% [at 14.2 µM].

For the compound `S=c1[nH]nc(-c2ccccc2)n1/N=C/c1c[nH]c2ccccc12`, the Potency result was “inactive”. Still for that read-out and setting: the entry for `CCOC(=O)/C(C#N)=C/c1ccc(N2CCCCC2)cc1` is “inactive”; for `O=C(/C=C/NCc1ccc(F)cc1)c1ccccc1` it is “inactive”. For `CC(Sc1nc2c([nH]c3ccccc32)c(=O)n1C)c1ccccc1` (stereo unspecified), the Potency entry was “inactive”. With `O=C(CSc1nc(-c2ccccc2)cs1)Nc1cccc([N+](=O)[O-])c1`, the Potency result was “inactive”. In the case of `COc1ccc(CCCOC(Cn2ccnc2)c2ccc(OC)cc2)cc1` (stereo unspecified), the Potency result is “inactive”. `CCOC(=O)N1CCN(Cc2nc3ccc([N+](=O)[O-])cc3c(=O)n2-c2cccc(OC)c2)CC1`: the Potency result was “inactive”. The same measure, in the same setting: the figure for `Cc1nn(C)cc1N1C(=O)c2cccc3c(N)ccc(c23)C1=O` is 14.1 µM (active). Same read-out and setting: the entry for `CC1(C)CC(=O)C=C(N2CCCC2)C1` is “inactive”; for `O=C(CCCNS(=O)(=O)c1cccc2nsnc12)NCCN1CCN(c2ccccc2F)CC1` it is “inactive”.

The values are drawn from PubChem BioAssay AID880 (National Center for Advancing Translational Sciences (NCATS), 2007).
